Among the data in PubChem BioAssay (Tox21) are Potency values, retold here.

“And” between values parts separate entries of the source, which are not always exact repeats. Equal values may be shown once. Results filed as inconclusive are left out. A call without a number means that no potency is given here. More than one record can exist for a structure, and the calls need not agree. The source made the active and inactive calls. Unless noted, calls come from the whole dose curve; as a rule, active = well fitted cell-killing curve with a large enough effect in the repeat runs; inconclusive = weak or mixed curves, or effect the other way; inactive = no such curve, though single readings can be large or run the other way.
Note: nearly all actives have a fitted effect of over 30% in size.

Progesterone receptor (Homo sapiens), sequence (P06401 whole entry, looked up): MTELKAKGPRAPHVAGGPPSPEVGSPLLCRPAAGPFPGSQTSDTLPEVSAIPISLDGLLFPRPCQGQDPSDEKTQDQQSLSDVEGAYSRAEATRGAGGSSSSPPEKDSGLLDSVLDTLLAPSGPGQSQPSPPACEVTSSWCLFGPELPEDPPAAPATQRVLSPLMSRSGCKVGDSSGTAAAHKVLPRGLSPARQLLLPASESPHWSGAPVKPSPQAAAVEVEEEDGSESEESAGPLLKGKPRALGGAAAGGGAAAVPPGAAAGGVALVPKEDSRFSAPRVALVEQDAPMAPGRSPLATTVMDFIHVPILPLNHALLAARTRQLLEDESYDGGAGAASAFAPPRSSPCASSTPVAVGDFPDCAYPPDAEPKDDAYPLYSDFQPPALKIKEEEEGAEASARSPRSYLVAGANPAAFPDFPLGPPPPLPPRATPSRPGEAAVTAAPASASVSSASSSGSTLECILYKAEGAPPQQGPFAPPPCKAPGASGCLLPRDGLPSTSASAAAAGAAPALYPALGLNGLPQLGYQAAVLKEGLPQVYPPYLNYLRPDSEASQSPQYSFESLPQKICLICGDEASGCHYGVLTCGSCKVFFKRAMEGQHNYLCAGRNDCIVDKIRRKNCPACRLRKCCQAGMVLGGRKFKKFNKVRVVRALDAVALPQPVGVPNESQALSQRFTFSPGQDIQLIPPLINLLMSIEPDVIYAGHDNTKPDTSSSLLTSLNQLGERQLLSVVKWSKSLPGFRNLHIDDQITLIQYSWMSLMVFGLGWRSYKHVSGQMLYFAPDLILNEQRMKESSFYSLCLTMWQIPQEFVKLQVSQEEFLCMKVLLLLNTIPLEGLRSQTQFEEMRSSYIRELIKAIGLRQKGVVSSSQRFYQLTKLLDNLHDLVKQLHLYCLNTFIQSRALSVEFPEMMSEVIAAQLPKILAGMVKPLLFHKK

System in one assay: not listed separately
The assay is described as follows: qHTS assay to identify small molecule agonists of the estrogen receptor alpha (ER-alpha) signaling pathway in the presence of an antagonist - cell viability counter screen (AID 1259386).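 Note: cells exposed to compounds for 22 h at 37 °C before the viability read.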 Note: potency is the fitted concentration of half-maximal effect. Conditions: VM7Luc4E2 viability, CellTiter-Fluor fluorescence, 22 h; series mostly up to 92.4 µM. The method in brief:
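Read-out: CellTiter-Fluor fluorescence after 1hr reagent incubation, measured in the same wells as the luciferase readout. VM7Luc4E2 cells were exposed to 15 compound concentrations with 10.0nM ICI-182,780 for 22hr at 37C.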
With `O=C(OCC(COC(=O)c1ccccc1)(COC(=O)c1ccccc1)COC(=O)c1ccccc1)c1ccccc1`, the Potency result was “inactive”.
On the same count and under the same terms, the result for `Cc1cc(N)c(S(=O)(=O)O)cc1Cl` reads “inactive”.
The same measure, in the same setting: the result for `CCN(CC)CCNC(=O)c1c(C)[nH]c(/C=C2\C(=O)Nc3ccc(F)cc32)c1C` reads 2.98 µM (active).
Still for that read-out and setting: the result for `CC(C)(C)c1ccc(C(=O)CCCN2CCC(OC(c3ccccc3)c3ccccc3)CC2)cc1` reads “inactive”; that for `O=c1cc(-c2ccc(O)cc2)oc2cc(O)cc(O)c12`, “inactive and 48.6 µM (active)”; that for `CO[Si](CCCNc1ccccc1)(OC)OC`, “inactive”.
`CCCCCCCCCCCC[N+](C)(C)CCCCCCCCCCCC`: the Potency is 68.6 µM (active).
Still for that read-out and setting: the result for `CCCCCCCC(=O)[O-].CCCCCCCC(=O)[O-].[Zn+2]` reads “inactive”; that for `C/C=C(\C)C(=O)OCc1ccccc1`, “inactive”.
With `O=C(O)c1c(Cl)cccc1Cl`, the Potency result is “inactive”.
For `CC(C)(C)c1ccc(C(=O)O)cc1`, the Potency result is “inactive”.
For the molecule `Cc1cccc(N(C)C(=S)Oc2ccc3c(c2)C2CCC3C2)c1` (stereo not given), the Potency entry was “inactive”.
Still for that read-out and setting: then `CCN(C(=O)N(CC)c1ccccc1)c1ccccc1`, with “inactive”; and `O=C(Nc1cccc(Cl)c1)OCC#CCCl`, with 61.1 µM (active).
Still for that read-out and setting: then `CN(C)[C@@H]1C(=O)C(C(N)=O)=C(O)[C@@]2(O)C(=O)C3=C(O)c4c(O)cccc4C[C@H]3C[C@@H]12`, with “inactive”; and `Oc1cccc2cc3cccc(O)c3c(O)c12`, with “inactive”.
Same read-out and setting: the result for `Oc1ccc2cc(SSc3ccc4cc(O)ccc4c3)ccc2c1` reads “inactive”; that for `CCCCCOC(=O)CCCC`, “inactive”; that for `C1CCCC1`, “inactive”.
For the molecule `CCCC/C=C/CCCCO`, the Potency entry was “inactive”.
Take `CCCCCCCC/C=C\CCCCCCCCOCCO`: the Potency is 35.5 µM (active).
On the same count and under the same terms, the result for `Nc1c(Cl)cc(Cl)cc1Cl` reads “inactive”; that for `C/C=C1/C(=O)C[C@H]2[C@@H]3CCC4=CC(=O)CC[C@]4(C)[C@H]3CC[C@]12C`, “inactive”; that for `Nc1ccc2cc(S(=O)(=O)O)cc(O)c2c1N=Nc1ccccc1C(F)(F)F`, 48.6 µM (active).
Consider `COc1cccc(N)c1`, for which the Potency result is “inactive”.
As for `OCCCCCCCCCCCCBr`, the Potency entry was “inactive”.
Take `[Cl][Au]([Cl])[Cl]`: the Potency was 43.3 µM (active).
Regarding `COc1cc(-c2ccc(N=C=O)c(OC)c2)ccc1N=C=O`, the Potency entry was “inactive”.
In the case of `CSc1cnc(C)cn1`, the Potency entry is “inactive”.
For the molecule `Clc1ccccc1C(c1ccccc1)(c1ccccc1)n1ccnc1`, the Potency is 54.5 µM (active) and inactive.
Consider `CCC(Cl)C(Cl)C(Cl)CC(Cl)C(Cl)C(C)Cl` (stereo not given), for which the Potency result was “inactive”.

A further assay addresses Progesterone receptor (Homo sapiens) (UniProt P06401). Kind of assay: qHTS assay to identify small molecule agonists of the progesterone receptor (PR) signaling pathway (AID 1346784; calls by dose curve). The settings on record: PR-UAS-bla HEK293T, beta-lactamase FRET ratio, 16 h; series mostly up to 92.4 µM. The method, boiled down: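 Agonist qHTS: compounds pinned onto 3,000 PR-UAS-bla HEK 293T cells per well in charcoal-stripped serum medium, 16hr at 37C, then beta-lactamase activity measured by LiveBLAzer FRET fluorescence after 2 hours at room temperature.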
Regarding `CC(C)(C)c1ccc(C(=O)CCCN2CCC(OC(c3ccccc3)c3ccccc3)CC2)cc1`, the Potency entry is “inactive”.
In the case of `CO[Si](CCCNc1ccccc1)(OC)OC`, the Potency result was “inactive”.
With `C/C=C(\C)C(=O)OCc1ccccc1`, the Potency entry is “inactive”.
For `Cc1cccc(N(C)C(=S)Oc2ccc3c(c2)C2CCC3C2)c1` (stereo not given), the Potency entry is “inactive”.
Still for that read-out and setting: the result for `CN(C)[C@@H]1C(=O)C(C(N)=O)=C(O)[C@@]2(O)C(=O)C3=C(O)c4c(O)cccc4C[C@H]3C[C@@H]12` reads “inactive”.
Same read-out and setting: the result for `Oc1cccc2cc3cccc(O)c3c(O)c12` reads “inactive”.
Still for that read-out and setting: the result for `C1CCCC1` reads “inactive”; that for `Nc1c(Cl)cc(Cl)cc1Cl`, “inactive”; that for `Nc1ccc2cc(S(=O)(=O)O)cc(O)c2c1N=Nc1ccccc1C(F)(F)F`, “inactive”.
On to `COc1cccc(N)c1`, for which the Potency entry was “inactive”.
Still for that read-out and setting: the result for `CSc1cnc(C)cn1` reads “inactive”; that for `CC(C)CCCCCCCCCCCCCCC(=O)O`, “inactive”; that for `CCC(Cl)C(Cl)C(Cl)CC(Cl)C(Cl)C(C)Cl` (stereo not given), “inactive”.
Still for that read-out and setting: the result for `O=C1c2ccccc2Cc2ccccc21` reads “inactive”.
